Experimental data reported in PubChem BioAssay (EPA / NIEHS).
“And” between values parts separate entries of the source, which are not always exact repeats. Equal entries are not always repeated. The source made the active and inactive calls. The calls were made as follows: active = hit-call score of the fitted dose curve at least 0.9, where 1 is the maximum; inactive = score below 0.9.

How the values were obtained:
[1] = read-out: Urokinase-type plasminogen activator receptor (uPAR), PLAUR (gene 5329); assay: BSK_4H_uPAR: BioMAP Diversity Plus: 4H Assay for Urokinase-type plasminogen activator receptor (uPAR) Biomarker Activity (AID 2283030); conditions: primary human endothelial cells (HUVEC); actives raise or lower the signal
Method in brief: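 HUVEC, 24 h post-dose; uPAR by ELISA; bidirectional fit vs DMSO baseline.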

[2] = read-out: Vascular endothelial growth factor receptor 2 (Homo sapiens) (UniProt P35968); assay: BSK_4H_VEGFRII: BioMAP Diversity Plus: 4H Assay for Vascular endothelial growth factor receptor 2 (VEGFR2) Biomarker Activity (AID 2283031); conditions: primary human endothelial cells (HUVEC); actives raise or lower the signal;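 as to AC50: cell-surface VEGFR2 protein level quantified by ELISA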
Method in brief: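 HUVEC (human primary), 4H system; 24 h post-dose; VEGFRII by ELISA; bidirectional curve fit vs DMSO baseline; gain or loss of signal scored.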

[3] = read-out: Human Leukocyte Antigen - DR isotype (HLADR), HLA-DRA (gene 3122); assay: BSK_BE3C_HLADR: BioMAP Diversity Plus: BE3C Assay for Human Leukocyte Antigen - DR isotype (HLADR) Biomarker Activity (AID 2283032); conditions: primary human bronchial epithelial cells; actives raise or lower the signal
Method in brief: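 Human primary bronchial epithelial cells in the BE3C system were exposed to chemicals for 24 h, after which HLA-DR levels were quantified by ELISA. Activity was fitted bidirectionally, gain or loss of signal, against DMSO as negative control and baseline.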

[4] = read-out: Vascular cell adhesion molecule 1 (VCAM1), VCAM1 (gene 7412); assay: BSK_4H_VCAM1: BioMAP Diversity Plus: 4H Assay for Vascular cell adhesion molecule 1 (VCAM1) Biomarker Activity (AID 2283033); conditions: primary human endothelial cells (HUVEC); actives raise or lower the signal
Method in brief: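 Primary human umbilical vein endothelial cells were exposed to chemicals for 24 h, after which VCAM-1 was quantified by ELISA. Responses were fitted bidirectionally against DMSO as negative control and activity baseline.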

[5] = read-out: Interferon-gamma inducible Protein 10 (IP10), CXCL10 (gene 3627); assay: BSK_BE3C_IP10: BioMAP Diversity Plus: BE3C Assay for Interferon-gamma inducible Protein 10 (IP10) Biomarker Activity (AID 2283034); conditions: primary human bronchial epithelial cells; actives raise or lower the signal
Method in brief: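 Human primary bronchial epithelial cells were exposed to chemicals for 24 hours, after which IP-10 levels were measured by ELISA. Data were fitted bidirectionally against DMSO, which served as the negative control and activity baseline.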

[6] = read-out: Monokine induced gamma interferon (MIG), CXCL9 (gene 4283); assay: BSK_BE3C_MIG: BioMAP Diversity Plus: BE3C Assay for Monokine induced gamma interferon (MIG) Biomarker Activity (AID 2283035); conditions: primary human bronchial epithelial cells; actives raise or lower the signal;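 also: MIG protein measured by ELISA in BE3C cultures after 24 h of dosing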
Method in brief: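 MIG level was determined by ELISA after 24 h chemical treatment of primary human bronchial epithelial cells. Values were fitted bidirectionally with DMSO as the negative control and activity baseline.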

[7] = read-out: Plasminogen activator inhibitor-1 (PAI1), SERPINE1 (gene 5054); assay: BSK_BE3C_PAI1: BioMAP Diversity Plus: BE3C Assay for Plasminogen activator inhibitor-1 (PAI1) Biomarker Activity (AID 2283037); conditions: primary human bronchial epithelial cells; actives raise or lower the signal
Method in brief: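 Human primary bronchial epithelial cells were exposed to chemical for 24 h, then PAI-1 was quantified by ELISA. Activity was fitted bidirectionally relative to the DMSO negative control baseline.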

[8] = read-out: urokinase plasminogen activator (uPA), PLAU (gene 5328); assay: BSK_BE3C_uPA: BioMAP Diversity Plus: BE3C Assay for urokinase plasminogen activator (uPA) Biomarker Activity (AID 2283038); conditions: primary human bronchial epithelial cells; actives raise or lower the signal;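 also: uPA protein level quantified by ELISA in cell cultures; uPA read one day after compound addition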
Method in brief: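 ELISA read-out of uPA in human lung primary bronchial epithelial cultures, 24 h post-dosing. Gain or loss of signal fitted bidirectionally relative to DMSO baseline; cytotoxicity checked in parallel cultures via SRB total protein stain.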

[9] = read-out: Urokinase-type plasminogen activator receptor (uPAR), PLAUR (gene 5329); assay: BSK_BE3C_uPAR: BioMAP Diversity Plus: BE3C Assay for Urokinase-type plasminogen activator receptor (uPAR) Biomarker Activity (AID 2283039); conditions: primary human bronchial epithelial cells; actives raise or lower the signal;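 also: uPAR protein level measured by ELISA on the cells; cells exposed to compound for one day before measurement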
Method in brief: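 Primary human bronchial epithelial cells were dosed with chemical and harvested 24 h later; uPAR was quantified by ELISA. Activity was fitted bidirectionally against DMSO as negative control and baseline.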

[10] = read-out: Transforming growth factor beta 1 (TGFb1), TGFB1 (gene 7040); assay: BSK_BE3C_TGFb1: BioMAP Diversity Plus: BE3C Assay for Transforming growth factor beta 1 (TGFb1) Biomarker Activity (AID 2283036); conditions: primary human bronchial epithelial cells; actives raise or lower the signal
Method in brief: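 Human primary bronchial epithelial cells (BE3C system) were dosed with chemical and TGF-b1 levels measured by ELISA at 24 h. Activity was fitted bidirectionally relative to DMSO negative control as baseline.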

Measured: AC50

COC(=O)CCC(F)(F)C(F)(F)C(F)(F)C(F)(F)F
not listed: [10]
inactive: all other assays above

CC(=O)Nc1ccc(N=Nc2cc(C)ccc2O)cc1
active: [5] 29.7 µM
inactive: all other assays above

O=C(O)C=C(C(F)(F)F)C(F)(F)F
active: [4] 15.2 µM and 5.95 µM
not listed: [10]
inactive: all other assays above

O=C(O)C(F)(F)C(F)(F)C(F)(F)C(F)(F)C(F)(F)C(F)(F)C(F)(F)C(F)(F)C(F)(F)C(F)(F)C(F)(F)C(F)(F)F
active: [2] 22 µM and 11.1 µM | [4] 3.66 µM and 1.18 µM
not listed: [10]
inactive: all other assays above

O=S(=O)(O)C(F)(F)C(F)(F)C(F)(F)C(F)(F)C(F)(F)C(F)(F)C(F)(F)F
not listed: [10]
inactive: all other assays above

C=CC(=O)OCC(F)(F)C(F)(F)C(F)(F)C(F)(F)C(F)(F)C(F)(F)C(F)(F)F
not listed: [7] | [10]
inactive: all other assays above

O=C(O)C(F)(F)C(F)(F)C(F)F
not listed: [10]
inactive: all other assays above

C=C(C)C(=O)OCC(F)(F)C(F)(F)C(F)(F)F
not listed: [7] | [10]
inactive: all other assays above

OCCCC(F)(F)C(F)(F)C(F)(F)F
not listed: [7] | [10]
inactive: all other assays above

C=CC(F)(F)C(F)(F)C(F)(F)C(F)(F)C(F)(F)C(F)(F)C(F)(F)C(F)(F)C=C
not listed: [7] | [10]
inactive: all other assays above

FC(F)(F)C(F)(F)C(F)(F)N(C(F)(F)C(F)(F)C(F)(F)F)C(F)(F)C(F)(F)C(F)(F)F
not listed: [7] | [10]
inactive: all other assays above

CC(C)(C)C(=O)CC(=O)C(F)(F)C(F)(F)C(F)(F)F
not listed: [10]
inactive: all other assays above

C=C(C)C(=O)OCC(F)(F)C(F)(F)C(F)(F)C(F)(F)C(F)(F)C(F)(F)C(F)(F)F
not listed: [10]
inactive: all other assays above

CCO[Si](CCC(F)(F)C(F)(F)C(F)(F)C(F)(F)C(F)(F)C(F)(F)F)(OCC)OCC
not listed: [7] | [10]
inactive: all other assays above

O=C(O)C(F)(OC(F)(F)C(F)(OC(F)(F)C(F)(OC(F)(F)C(F)(F)C(F)(F)F)C(F)(F)F)C(F)(F)F)C(F)(F)F (configuration not stated)
not listed: [7] | [10]
inactive: all other assays above

FC(F)(F)C(F)(F)C(F)(F)C(F)(F)C(F)(F)C(F)(F)CCS
not listed: [10]
inactive: all other assays above

OCC(F)(F)C(F)(F)C(F)(F)C(F)(F)C(F)(F)C(F)F
not listed: [7] | [10]
inactive: all other assays above

FC(F)(F)C(F)(F)C(F)(F)C(F)(F)C(F)(F)C(F)(F)C(F)(F)I
not listed: [7] | [10]
inactive: all other assays above

FC(F)(F)C(F)(F)C(F)(F)C(F)(F)CCI
not listed: [7] | [10]
inactive: all other assays above
